Source: PubChem BioAssay (National Center for Advancing Translational Sciences (NCATS))
Hits are enriched below; roughly 19% of the tested compounds scored in any of these assays.
TDP1 cell CPT = DT40-hTDP1 cell growth loss with CPT; chicken DT40 Tdp1-/-;hTDP1 cells + 20 nM CPT, ATP luminescence, 48 h; Potency, µM (titrated, usually from 46.2 µM), for the others: at the highest dose activity change, negative = growth inhibition, most hits filed as inhibitors; 12% of 420,000 active; AID 686979; also: nearly all actives have a fitted effect of over 55% in size
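Chicken DT40 Tdp1-/- cells complemented with human TDP1, 400 cells/well, exposed to compounds plus 20 nM camptothecin for at least 48 h at 37 C; viability read as ATP content by CellTiter-Glo luminescence.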
KB-3-1 tox = KB-3-1 parental cell cytotoxicity. AID 1347075. 1.4% of 400,000 active. KB-3-1 viability, CellTiter-Glo ATP luminescence, 72 h. Potency, µM (titrated, usually from 46.1 µM), hits mostly cytotoxic; also: nearly all actives have a fitted effect of over 60% in size
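Multi-concentration cytotoxicity screen in KB-3-1 cells grown in DMEM lacking phenol red with 10% FBS. After 72 h at 37 °C with compound, ATP-dependent luminescence was recorded.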
TDP1 cell noCPT = qHTS for Inhibitors of human tyrosyl-DNA phosphodiesterase 1 (TDP1): qHTS in cells in absence of CPT | AID 686978, 2013 | Potency, µM (doses to about 46.2 µM), for inactives: at the highest dose activity change, negative = growth inhibition, usual class: inhibitors | 15% of 420,000 active | DT40 Tdp1-/- hTDP1 cells, no CPT, ATP luminescence, 48 h; also: nearly all actives have a fitted effect of over 55% in size
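Camptothecin absent (DMSO only). Human TDP1-complemented DT40 knockout cells, 400 cells/well, 37 °C for minimum 48 hr; ATP measured via CellTiter-Glo, 30 min dark incubation, luminescence.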
HT1080 IDH1KD tx = toxicity to HT-1080 IDH1 knockdown cells (counter line) | HT-1080 IDH1 knockdown viability, ATP luminescence, 48 h | Potency, µM (doses to about 46.1 µM), without a hit: at the highest dose activity, negative = toxicity, hits mostly cytotoxic | 2% of 360,000 active;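 also: 0% = DMSO wells and -100% = cell-free medium wells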
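Cytotoxicity counter-line: IDH1KD HT-1080, 48 h, CellTiter-Glo. Curves classed by r2, magnitude and activity.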
KB-V1 MDR tox = KB-V1 MDR subline cytotoxicity | KB-V1 MDR cells viability, CellTiter-Glo, 72 h | Potency, µM (series often up to 46.1 µM), hits mostly cytotoxic | 3.4% of 400,000 active | AID 1347076; also: nearly all actives have a fitted effect of over 60% in size
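Compound-treated KB-V1 multidrug-resistant cells, 72 h, 37 degrees C; viability by CellTiter-Glo. Fitted qHTS curves give the values.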
HT1080NT lethal = kills 2HG-producing HT-1080-NT fibrosarcoma cells; Potency, µM (highest dose often 46.1 µM), for the others: top-dose activity, negative = less viability, actives largely listed as cytotoxic; HT-1080-NT fibrosarcoma viability, CellTiter-Glo ATP luminescence, 48 h; 1.6% of 360,000 active; AID 686970;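 also: NT is the 2HG producing partner of a matched IDH1 knockdown line; 0% = DMSO-treated cells and -100% = media-only wells without cells; nearly all actives have a fitted effect of over 55% in size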
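Toxicity toward the 2HG-producing NT line was scored as %Activity, normalised to DMSO and no-cell wells, from CellTiter-Glo luminescence after 48 hours' treatment.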
Numbers without * were called inactive; i = inactive; ? = inconclusive; · = no result given; [ ] = remark or other dose. Calls follow the shape of the dose curve; as a rule, active = well fitted curve in the direction sought with a large enough effect; inconclusive = small, poorly fitted or top-dose-only effect, or another doubt; inactive = no such curve, though single readings can be large; an effect the other way counts as inactive or inconclusive. Unless noted, % is scaled to controls: 0 for no effect and ±100 for the full control effect; potency is read from the fitted curve at half-maximal effect.

SMILES	TDP1 cell CPT	KB-3-1 tox	TDP1 cell noCPT	HT1080 IDH1KD tx	KB-V1 MDR tox	HT1080NT lethal
CC1SC(c2ccc(F)cc2)NC1=O (stereo not given)	20%	i	-4%	19%	?	16%
CS(=O)(=O)Nc1cccc(-c2ccc3nncn3c2)c1	6%	i	-6%	10%	i	?
COC(=O)Cn1c(=O)c2c(nc(Br)n2Cc2ccccc2Cl)n(C)c1=O	?	i	?	-5%	i	-7%
CCOC(=O)Cc1cc(OC)c(OC)cc1Cc1cc(OC)c(OC)cc1CC(=O)OCC	-1%	i	-16%	1%	i	4%
CCOC(=O)c1[nH]c(C)c(CCC(=O)NCc2ccc(OCC)cc2)c1C	-10%	i	-27%	·	i	·
O=C(Cc1ccc(-n2cccc2)cc1)NCc1cccs1	0.82µM*	1.6µM*	1µM*	2.6µM*	1.2µM*	2.3µM*
C=Cn1cc[n+](CC(=O)c2ccc(OC)cc2)c1	?	i	21µM*	5%	?	8%
c1ccc(-c2sc3ccccc3c2-c2ccc(OCCN3CCCC3)cc2)cc1	21µM*	?	15µM*	-11%	?	?
COc1ccc2nc(SCCN(C)C)[nH]c2c1	-4%	i	17%	0%	?	-8%
COc1ccc(/C=N/NC(=O)c2[nH]ncc2Br)c(OC)c1	-12%	i	-4%	13%	?	1%
CCCn1ncc(CN2CCC(Cc3cccc(F)c3)(C(=O)OCC)CC2)c1C	4%	i	?	-1%	?	-1%
COc1ccc(C(=O)C2CCCN(Cc3cccn3-c3nccs3)C2)cc1OC (stereo not given)	18µM*	i	13µM*	?	i	?
COc1cc(CNCCO)ccc1OCC(=O)Nc1ccc(Br)cc1	?	?	-14%	-22%	i	?
c1ccc(-c2nn3c(Cn4nnc5ccccc54)nnc3s2)cc1	?	i	?	0%	i	0%
COCCCNc1nc2c(c(=O)n(C)c(=O)n2C)n1Cc1ccccc1	16µM*	i	12µM*	·	i	·
CCOc1ccc(Oc2cc(N)cc([N+](=O)[O-])c2)cc1	-14%	i	?	-9%	i	-2%
O=C(c1cccnc1)C1CCCN(Cc2ccc3c(c2)CN(C(=O)c2cccs2)CCO3)C1 (stereo not given)	-7%[9.04 µM]	·	?	·	·	·
Cc1c2cnn(CC(=O)NCC(C)c3ccccc3)c(=O)c2c(C)n1Cc1cccc(Cl)c1 (stereo not given)	-3%	i	?	·	i	·
COc1cc(C)ccc1OCCCOc1ccccc1Br	-10%	i	-22%	18%	i	6%
COc1ccc(C2c3cc(OC)c(OC)cc3CC(=O)N2c2ccc(C)cc2)cc1 (stereo not given)	13µM*	i	21µM*	·	i	·
CCC(=O)n1nc(-c2ccc(Cl)cc2)nc1NCc1ccccc1	15µM*	i	16µM*	?	i	-28%
CC1(C(=O)NCc2cccs2)Cc2c(-c3ccc(C(N)=O)cc3)ccnc2O1 (stereo not given)	2.6µM*	15µM*	3.3µM*	15µM*	i	?
Cc1ccc(S(=O)(=O)Nc2cccc(C(=O)NCC(c3ccccc3)N(C)C)c2)cc1F (stereo not given)	-15%	i	?	-2%	i	-10%
COc1cc(NC(=O)c2sc3ncn(CC(=O)N4CCCCC4C)c(=O)c3c2C)cc(OC)c1OC (stereo not given)	?	i	12µM*	1%	?	2%
CCOc1ncccc1C(=O)NCc1ccccc1Cl	3%	i	12%	2%	i	0%
SMILES	TDP1 cell CPT	KB-3-1 tox	TDP1 cell noCPT	HT1080 IDH1KD tx	KB-V1 MDR tox	HT1080NT lethal
COC(=O)CSc1nnc(CCc2ccccc2)n1C	-9%	?	0%	22%	?	22%
COc1ccc(NC(=O)CC2SC(=O)NC2=O)cc1 (stereo not given)	2.3µM*	i	5.8µM*	10%	i	13%
FC(F)(F)c1ccccc1-c1nc(N2CCOCC2)c2ccccc2n1	-2%	·	-6%	·	·	·
COc1ccccc1/C=C/C(=O)NC(=S)NC(C)C	?	?	16µM*	14%	?	10%
CCN(c1ccccc1)S(=O)(=O)c1ccc(Cl)c(NC(=O)COC(=O)c2ccc(O)cc2)c1	?	i	?	12%	?	9%
O=C(CSc1nc(C(F)(F)F)cc(=O)[nH]1)N1CCC(Cc2ccccc2)CC1	-11%	i	12µM*	-9%	i	-10%
CCOc1ccc(CCNC(=O)Cn2nc(C)n3c(cc4occc43)c2=O)cc1OCC	-23%	i	-28%	·	i	·
Cc1ccc(-c2cc(C(=O)NCCc3ccccn3)c3ccccc3n2)c(C)c1	?	i	?	5%	?	1%
Cc1ccc(NC(=O)c2ccc3c(c2)CCN3S(C)(=O)=O)c(C)c1	-3%	i	-30%	-7%	i	6%
CC(O)(c1ccc(F)c(F)c1)c1nc(-c2ccccc2)cs1 (stereo not given)	?	i	13µM*	?	i	?
CC(C)Oc1cc(F)ccc1-c1cc(C(=O)NCc2ccccc2)[nH]n1	-1%	i	-32%	-1%	i	3%
COc1ccccc1N1CCN(C(=O)C(Sc2ccccc2)c2ccccc2)CC1 (stereo not given)	18µM*	?	?	?	?	?
CCOC(=O)c1cccc(NC(=O)c2cc3cc4ccc(C)cc4nc3o2)c1	-5%	i	-17%	·	i	·
COc1cc2nc(Cl)nc(N3CCCCC3)c2cc1OC	-15%	i	26µM*	2%	i	0%
COc1cc(C2c3cc4c(cc3OC(NNC(N)=O)C2C)OCO4)cc(OC)c1OC (stereo not given)	1.3µM*	0.52µM*	1.3µM*	?	7.3µM*	1.3µM*
CCn1c(=O)cc(OCC(=O)Nc2ccccc2C#N)c2ccccc21	-9%	i	-13%	3%	i	2%
Clc1ccc(-c2ccc(SCc3ccccn3)nn2)cc1	?	i	-18%	22%	i	15%
